According to PubChem BioAssay AID938 (National Center for Advancing Translational Sciences (NCATS), 2007):
Screen size: about 73,000 compounds; about 1,800 (2.5%) were called active. About 13% were inconclusive and are not listed. Only a selection was taken, and actives are over-represented in it overall. A number with no mark means an inactive call. Calls follow the shape of the dose curve; as a rule, active = well fitted activation curve with a large enough effect; inconclusive = small, poorly fitted or top-dose-only effect; inactive = no such curve, though single readings can be large or run the other way.

assay: qHTS Assay for Agonists of the Thyroid Stimulating Hormone Receptor: Activators of Intracellular cAMP Concentrations in Parental HEK 293; settings: parental HEK293 CNG cAMP sensor, membrane potential fluorescence; series mostly up to 57.1 µM; activation: at the top concentration; also: nearly all actives have a fitted effect of over 55% in size; as to activation: % of control where 0% means no effect
Excerpt: NIH Chemical Genomics Center [NCGC]
NIH Molecular Libraries Screening Centers Network [MLSCN]
PI Name: Dr. Marvin Gershengorn
This cell based assay utilized a cyclic nucleotide gated ion channel (CNG) as a biosensor for cAMP induction. HEK 293 cells stably expressing the modified CNG were purchased from BD biosciences (http://www.atto.com/products/actone/features_benefits.shtml) . Stimulation of cAMP production causes the CNG to open and subsequent membrane depolarization to occur. A fluorescent membrane potential dye (BD biosciences) was utilized to detect cAMP stimulation in cells.
The cells were maintained in DMEM medium (Invitrogen) containing 10 % FBS (Hyclone), 100 units/ml Penicillin, 100 ug/ml Streptomycin (Invitrogen), and 250 ug/ml Geneticin (Invitrogen) and 1 ug/ml Puromycin (Invitrogen) at 37C in 5% CO2. This assay was used as a counterscreen to "qHTS Assay for Agonists of the Thyroid Stimulating Hormone Receptor", to control for compounds signaling through endogenous receptors and other targets of HEK 293 cells.
NCGC Assay Protocol Summary:
High Throughput Screening. Freshly passaged cells were dispensed into 1536-well assay plates at 4 ul/well in DMEM containing phenol red (Invitrogen), 10% FCS (Hyclone), and 100 units/ml Penicillin, 100 ug/ml Streptomycin (Invitrogen) and incubated at 37 C with 5% CO2 for 20 to 36 hrs before the robotic screening. The screen was initiated by addition of 4 ul/well membrane potential dye containing 100 uM RO 20-1724 (Sigma Aldrich), followed by 60 min incubation at room temperature to allow for dye equilibration across the cell membrane. 23 nl/well compound or control was then added to the assay plates, which were incubated for additional 30 min before reading a Envision fluorescence plate reader (Perkin Elmer) in bottom-read mode for fluorescence intensity (emission at 590 nm).
Keywords: cAMP, CNG Ion Channel, quantitative high throughput screening, qHTS, HTS, probe identification, CNG, cAMP, cyclic nucleotide gated ion channel PubChem
Potency is read from the fitted curve at half-maximal effect.

SMILES | activation | Potency
CC1(C)S[C@@H]2[C@@H](NC(=O)[C@@H](N)c3ccccc3)C(=O)N2[C@H]1C(=O)O | -1.13% | –
Cc1cc(OCC(=O)O)c(Cl)cc1Cl | 18.1% [at 11.4 µM] | –
CC(C)CC1(C(=O)NCc2ccccn2)C=CCN1C(=O)c1ccccc1 (configuration not stated) | – | 25.1 µM (active)
COc1cc(Cl)c(S(=O)(=O)n2cnc(C)c2)cc1Cl | 12.1% [at 11.4 µM] | –
COC(=O)[C@@]1(Cc2ccc(OC)cc2)[C@H]2c3cc(C(=O)N4CCCC4)n(Cc4ccc(OC(F)(F)F)cc4)c3C[C@H]2CN1C(=O)c1ccccc1 | – | 2.51 µM (active)
O=C1[C@H]2[C@H]3[C@H](O)[C@H](O)C/C(=N/OCc4ccccc4)[C@H]3CC[C@@H]2C(=O)N1Cc1ccccc1 | -2.25% [at 11.4 µM] | –
Cc1noc(C)c1CSc1nc2cc(S(=O)(=O)N3CCOCC3)ccc2o1 | 0.104% | –
COC(=O)C(C(=O)OC)[C@@H]1CCCC(=O)C1 | 4.23% [at 11.4 µM] | –
CCC(=O)Nc1ccccc1N1CCN(S(C)(=O)=O)CC1 | 13% | –
O=C(CN1C(=O)CSc2ncccc21)N1CCOCC1 | -3.29% | –
CCn1c(CNc2ccc(OC)cc2)nnc1SCC(=O)c1ccc(OC)cc1 | 3.65% | –
N#Cc1nc(COc2ccc(-c3ccccc3)cc2)oc1NCc1cccnc1 | 16.9% | –
CN1CCN(c2ccc(NC(=O)COc3ccc(Cl)cc3Cl)cc2)CC1 | -35.6% | –
Cc1ccc(S(=O)(=O)NCC(=O)OCC(=O)N2CCc3ccccc32)cc1 | -6.34% | –
CCC(c1nnnn1C1CCCC1)N(Cc1cccs1)Cc1cc2cccc(C)c2[nH]c1=O (configuration not stated) | 24.4% | –
Cc1cccc(-n2ncc3c(N4CCc5ccccc54)ncnc32)c1 | 9.9% | –
CO[C@H]1COC(=O)[C@@H](C)NC(=O)C/C=C\[C@@H](C)[C@H](OC)COC(=O)C/C=C\[C@@H]1C | 2.45% [at 11.4 µM] | –
CN(Cc1ccco1)c1cc(-c2ccccc2C(F)(F)F)ncn1 | 22.4% | –
Cc1cc(C)n(C(=O)c2ccc(C)c(S(=O)(=O)N3CCOCC3)c2)n1 | 23.4% | –
N[C@H](C(=O)O)c1ccc(C(=O)O)c(O)c1 | -2.63% | –
Cc1ccc(C(=O)Nc2nnc(-c3ccncc3)s2)o1 | -13.3% | –
CN(C)c1ccc(NC(=O)c2ccncc2)c2ccccc12 | -2.48% | –
Cc1cccc2cc(CN(Cc3cccs3)C(c3nnnn3C3CCCC3)C(C)C)c(=O)[nH]c12 (configuration not stated) | 20.4% | –
COc1ccc(NC(=O)N2CC3(CCN(C(=O)c4cccn4C)CC3)C2)cc1 | 5.6% | –

SMILES | activation | Potency
CC(C)(C)c1cc(CN2CCN(CCC#N)CC2)cc(C(C)(C)C)c1O | – | 7.94 µM (active)
CC(C)(C)n1nc2c(c1NC(=O)c1ccc(S(=O)(=O)N3CCCC3)cc1)CS(=O)C2 (configuration not stated) | 9.47% | –
COc1ccc(-c2nnc(SCC(=O)c3ccco3)n2-c2ccccc2)cc1 | 11.6% | –
O=C(NCCc1ccc2c(c1)OCCO2)c1cc2ccccc2o1 | – | 25.1 µM (active)
COC(=O)c1ccc(COC(=O)c2c(C)nn(Cc3ccccc3Cl)c2Cl)o1 | – | 15.8 µM (active)
COc1ccc(/C=C/NC(=O)c2ccc(OC)cc2)cc1 | -3.02% [at 11.4 µM] | –
CN1CCC2(CC1)CCN(S(=O)(=O)c1ccccc1)CC2 | – | 3.98 µM (active)
COCc1nc2ccccc2n1Cc1ccccc1Br | – | 31.6 µM (active)
CCOC(=O)C1CCCN(C(=O)C2CCN(c3nnc(-n4cccc4)s3)CC2)C1 (configuration not stated) | 12.6% | –
Cc1ccc(N2CCN(S(=O)(=O)c3ccc(F)cc3)CC2)c(C)c1 | 12.7% | –
O=C1C(c2ccccn2)=[N+]([O-])c2ccccc21 | 4.84% | –
Cc1ccc2c(c1)c1ncn(CCC3=CCCCC3)c(=O)c1n2C | 18.7% | –
CCc1ccc2oc(=O)cc(CN3CCCCC3C)c2c1 (configuration not stated) | – | 25.1 µM (active)
Cc1cc(C)cc(C#CC2C=CC(Oc3ccc(C4CCCC4)cc3)C(CO)O2)c1 (configuration not stated) | 16.7% [at 11.4 µM] | –
COc1ccc(C(=O)NC(=O)CSc2nnc(-c3ccco3)n2-c2ccccc2)cc1 | 24.9% | –
COc1ccc(CCN2CNc3c(c(=O)n(C)c(=O)n3C)C2)cc1OC | 1.78% | –
COC(=O)c1oc2ccc(Br)cc2c1NC(C)=O | 10.9% | –
O=C(CSc1nnc(-c2cccs2)n1-c1ccccc1)NCc1ccco1 | 23.2% | –
CCCC[C@@H]1C[C@H]1C(NC(=O)c1ccco1)c1ccc(C(=O)OC)cc1 (some centres not stated) | – | 25.1 µM (active)
Cc1cc(C)c(C#N)c(SCc2ccccc2C(=O)O)n1 | 5.96% | –
CCN(CC)C(=O)CCC(=O)Nc1ccc(C(=O)OC)cc1 | 2.85% | –
CCOC(=O)c1cc2cc(-c3c(C(=O)OCC)oc4cc(O)cc(O)c4c3=O)ccc2o1 | -9.15% | –
O=C(c1cc(C(F)(F)F)cc(C(F)(F)F)c1)N1CCC2(CCCN(Cc3ccncc3)C2)CC1 | 20.6% | –
